According to the supplement of paper PMC10849652:
About 8,800 targets were measured; listed, in parts, are those with a hit and a random draw of the rest. About 0.5% of all pairs of compound and target were hits.

Tests used:
Assay in all cases: log2 fold change, soluble protein after heating vs DMSO (PISA); higher = thermal stabilisation; K562 lysate, 10 uM; active = over 0.2 and 3.5 SD of the protein, either way, in both replicates (recomputed)
erlotinib = compound: C#Cc1cccc(Nc2ncnc3cc(OCCOC)c(OCCOC)cc23)c1 [erlotinib]
In short: (§1)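 Pellets of K562 cells were dounce-homogenised in PBS pH 7.4 with 1 mM MgCl2, and the crude extract was held at 1 mg/mL protein for a 30 min treatment with 10 μM compound. Aliquots were heated for 3 min over 48°C-58°C and pooled before NP-40 was added to 0.5% at 4°C. The supernatant from 21,000xg for 90 min was quantified by TMTpro 16plex LC-MS/MS with channel sums equalised. Values are reported from duplicates as log-two fold change in thermal stability relative to solvent controls.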

[1] = compound: C/C(=N\NC(=O)C1=CC(=CC=C1)S(=O)(=O)N2CCOCC2)/C3=C(C=CC(=C3)Cl)O
In short: as §1

[2] = compound: C1=CC(=CC=C1C2=NC3=C(N2)C=C(C=C3)C(=O)N)OC4=CC=C(C=C4)Cl
In short: as §1

[3] = compound: C1=CC2=C(C=CC(=C2)/C=C\3/C(=O)NC(=NCC4=CC=CS4)S3)N=C1
In short: as §1

[4] = compound: C1=CC2=NC=CN=C2C=C1/C=C/3\C(=O)NC(=O)S3
In short: as §1

[5] = compound: C1=CC=C(C=C1)C2=NC(=C(N2)C3=CC=NC=C3)C4=CC(=C(C=C4)Cl)O
In short: as §1

[6] = compound: C1=CC=C2C(=C1)C3=NNC4=CC=CC(=C43)C2=O
In short: as §1

[7] = compound: C1CCN(C1)C(=O)NC2=CC=CC(=C2)NC3=NC=C(C(=N3)NCCC4=CN=CN4)Br
In short: as §1

[8] = compound: C1CN(CCC1(CC2=CC=C(C=C2)Cl)N)C3=NC=NC4=C3C=CN4
In short: as §1

IRAK-1-4 Inhibitor I = compound: C1COCCN1CCN2C3=CC=CC=C3N=C2NC(=O)C4=CC(=CC=C4)[N+](=O)[O-] [IRAK-1-4 Inhibitor I]
In short: as §1

ibrutinib = compound: C=CC(=O)N1CCC[C@@H](n2nc(-c3ccc(Oc4ccccc4)cc3)c3c(N)ncnc32)C1 [ibrutinib]
In short: as §1

[9] = compound: CC(=O)c1cnc2ccc(-c3cc(Cl)c(O)c(Cl)c3)nc2c1N[C@H]1CC[C@H](CN(C)C)CC1
In short: as §1

ralimetinib = compound: CC(C)(C)Cn1c(N)nc2ccc(-c3[nH]c(C(C)(C)C)nc3-c3ccc(F)cc3)nc21 [ralimetinib]
In short: as §1

[10] = compound: CC(C)(O)CC(=O)NCCn1ccc2ncnc(Nc3ccc(Oc4cccc(C(F)(F)F)c4)c(Cl)c3)c21
In short: as §1

[11] = compound: CC(C)C1=C2N=C(C=C(N2N=C1)NCC3=CC=CC=C3)NCCCCCCN
In short: as §1

[12] = compound: CC1=C(C(CC(=O)N1)C2=CC=C(C=C2)C(F)(F)F)C(=O)NC3=C(C=C4C(=C3)C=NN4)F
In short: as §1

[13] = compound: CC1=C(C2=C(C=C1)C(=O)C3=CC=CC=C3N2CCCN)C
In short: as §1

[14] = compound: CC1=C(C=C(C=C1)NC(=O)C2=CC(=CC=C2)C(C)(C)C#N)NC3=CC4=C(C=C3)N=CN(C4=O)C
In short: as §1

[15] = compound: CC1=C(C=C(C=C1)NC(=O)C2=CC(=CC=C2)N(C)C)NC(=O)C3=CC=C(C=C3)O
In short: as §1

[16] = compound: CC1=CC=C(C=C1)SC2=C3C=C(SC3=CN=C2)C(=O)N
In short: as §1

Measured: log2 fold change

TRAPPC10 (UniProt P48553)
inactive: erlotinib 0.066 | [1] 0.031 | [2] 0.027 | [3] 0.045 | [4] 0.018 | [5] 0.004 | [6] -0.058 | [7] 0.057 | [8] 0.005 | IRAK-1-4 Inhibitor I 0.013 | ibrutinib -0.006 | [9] -0.004 | ralimetinib 0.025 | [10] -0.03 | [11] 0.027 | [12] 0.002 | [13] -0.029 | [14] 0.019 | [15] 0.02 | [16] -0.004

UBR5 (UniProt O95071)
inactive: erlotinib 0.005 | [1] -0.029 | [2] -0.024 | [3] -0.002 | [4] -0.012 | [5] -0.013 | [6] -0.033 | [7] -0.001 | [8] 0.007 | IRAK-1-4 Inhibitor I 0.001 | ibrutinib -0.001 | [9] -0.005 | ralimetinib 0.01 | [10] -0.028 | [11] -0.005 | [12] 0.004 | [13] -0.011 | [14] 0.013 | [15] 0.016 | [16] 0.018

TYMS (UniProt P04818)
Sequence of UniProt P04818 (P04818 whole entry, looked up): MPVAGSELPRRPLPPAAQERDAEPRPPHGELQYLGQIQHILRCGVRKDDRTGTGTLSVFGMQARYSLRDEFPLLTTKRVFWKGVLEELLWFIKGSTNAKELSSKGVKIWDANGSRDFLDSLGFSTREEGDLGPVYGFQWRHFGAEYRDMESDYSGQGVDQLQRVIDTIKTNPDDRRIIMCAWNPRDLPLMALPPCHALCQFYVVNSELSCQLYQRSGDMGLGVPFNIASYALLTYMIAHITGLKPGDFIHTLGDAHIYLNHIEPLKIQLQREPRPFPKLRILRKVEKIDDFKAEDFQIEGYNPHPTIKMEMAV
inactive: erlotinib 0.016 | [1] 0.041 | [2] 0.011 | [3] -0.032 | [4] 0.032 | [5] -0.026 | [6] 0.019 | [7] 0.035 | [8] -0.004 | IRAK-1-4 Inhibitor I -0.008 | ibrutinib -0.041 | [9] -0.017 | ralimetinib 0.014 | [10] 0.029 | [11] 0.01 | [12] 0.001 | [13] 0.043 | [14] -0.005 | [15] -0.001 | [16] -0.022

TUT4 (UniProt Q5TAX3)
Sequence of UniProt Q5TAX3 (Q5TAX3 whole entry, looked up): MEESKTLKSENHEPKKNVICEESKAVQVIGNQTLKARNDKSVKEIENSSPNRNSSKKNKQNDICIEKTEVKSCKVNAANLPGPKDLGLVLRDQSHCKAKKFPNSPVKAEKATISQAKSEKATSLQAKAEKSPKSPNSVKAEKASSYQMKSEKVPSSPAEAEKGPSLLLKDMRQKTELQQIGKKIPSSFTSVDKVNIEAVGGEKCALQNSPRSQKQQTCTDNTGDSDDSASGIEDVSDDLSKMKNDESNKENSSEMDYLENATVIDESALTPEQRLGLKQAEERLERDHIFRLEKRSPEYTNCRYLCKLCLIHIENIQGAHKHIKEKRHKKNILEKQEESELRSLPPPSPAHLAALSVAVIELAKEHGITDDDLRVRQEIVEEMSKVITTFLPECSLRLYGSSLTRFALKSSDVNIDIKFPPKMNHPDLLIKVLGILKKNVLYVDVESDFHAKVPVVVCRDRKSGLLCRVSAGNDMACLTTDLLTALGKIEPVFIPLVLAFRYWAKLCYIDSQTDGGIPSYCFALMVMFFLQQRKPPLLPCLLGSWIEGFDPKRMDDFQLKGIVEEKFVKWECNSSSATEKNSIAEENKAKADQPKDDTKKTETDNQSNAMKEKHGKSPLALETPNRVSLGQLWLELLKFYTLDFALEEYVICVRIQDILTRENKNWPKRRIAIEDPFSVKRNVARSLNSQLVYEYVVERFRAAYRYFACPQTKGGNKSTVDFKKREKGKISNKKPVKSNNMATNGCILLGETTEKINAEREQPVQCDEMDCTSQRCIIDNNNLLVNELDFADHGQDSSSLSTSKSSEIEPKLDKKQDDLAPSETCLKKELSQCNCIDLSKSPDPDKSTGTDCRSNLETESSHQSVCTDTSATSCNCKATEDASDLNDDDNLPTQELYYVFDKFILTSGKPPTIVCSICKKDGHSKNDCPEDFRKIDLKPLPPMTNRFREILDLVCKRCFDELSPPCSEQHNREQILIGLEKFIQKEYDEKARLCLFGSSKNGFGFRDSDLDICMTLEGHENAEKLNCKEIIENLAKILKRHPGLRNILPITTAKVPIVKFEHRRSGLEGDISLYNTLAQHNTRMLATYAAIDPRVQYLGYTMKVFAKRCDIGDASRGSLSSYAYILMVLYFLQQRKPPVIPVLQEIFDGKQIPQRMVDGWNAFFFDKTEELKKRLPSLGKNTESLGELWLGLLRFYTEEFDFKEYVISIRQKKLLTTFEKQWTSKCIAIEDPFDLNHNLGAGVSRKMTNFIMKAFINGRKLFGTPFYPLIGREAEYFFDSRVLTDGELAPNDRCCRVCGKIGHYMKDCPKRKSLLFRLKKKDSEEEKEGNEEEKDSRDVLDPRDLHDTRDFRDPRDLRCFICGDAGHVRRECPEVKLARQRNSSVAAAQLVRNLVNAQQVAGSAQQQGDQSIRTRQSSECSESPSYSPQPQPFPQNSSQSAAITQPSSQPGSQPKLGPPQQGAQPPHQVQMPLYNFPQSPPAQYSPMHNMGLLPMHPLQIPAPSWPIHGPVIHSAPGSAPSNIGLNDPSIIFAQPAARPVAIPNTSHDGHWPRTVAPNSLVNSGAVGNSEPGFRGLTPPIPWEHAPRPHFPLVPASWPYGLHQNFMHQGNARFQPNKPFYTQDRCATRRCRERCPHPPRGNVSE
inactive: erlotinib -0.009 | [1] -0.048 | [2] -0.014 | [3] -0.062 | [4] -0.054 | [5] -0.004 | [6] -0.021 | [7] -0.029 | [8] 0.019 | IRAK-1-4 Inhibitor I 0.023 | ibrutinib 0.024 | [9] -0.013 | ralimetinib 0.006 | [10] -0.07 | [11] 0.023 | [12] -0.003 | [13] -0.045 | [14] -0.165 | [15] -0.007 | [16] 0.041

TSFM (UniProt P43897)
Sequence of UniProt P43897 (P43897 whole entry, looked up): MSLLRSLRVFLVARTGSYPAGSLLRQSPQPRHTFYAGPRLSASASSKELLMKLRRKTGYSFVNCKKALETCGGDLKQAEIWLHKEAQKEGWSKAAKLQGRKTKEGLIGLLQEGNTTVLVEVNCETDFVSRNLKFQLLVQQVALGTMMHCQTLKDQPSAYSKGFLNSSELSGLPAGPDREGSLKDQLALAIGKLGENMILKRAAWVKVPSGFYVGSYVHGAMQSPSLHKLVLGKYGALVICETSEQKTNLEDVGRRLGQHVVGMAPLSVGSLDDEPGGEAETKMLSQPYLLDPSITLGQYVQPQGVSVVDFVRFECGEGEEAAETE
inactive: erlotinib -0.013 | [1] 0.009 | [2] -0.035 | [3] -0.003 | [4] -0.002 | [5] 0.017 | [6] -0.063 | [7] 0.024 | [8] 0.034 | IRAK-1-4 Inhibitor I -0.024 | ibrutinib 0.004 | [9] -0.05 | ralimetinib 0.03 | [10] 0.026 | [11] 0.015 | [12] -0.024 | [13] -0.003 | [14] 0.116 | [15] 0.017 | [16] -0.063

UBE2L6 (UniProt O14933)
Sequence of UniProt O14933 (O14933 whole entry, looked up): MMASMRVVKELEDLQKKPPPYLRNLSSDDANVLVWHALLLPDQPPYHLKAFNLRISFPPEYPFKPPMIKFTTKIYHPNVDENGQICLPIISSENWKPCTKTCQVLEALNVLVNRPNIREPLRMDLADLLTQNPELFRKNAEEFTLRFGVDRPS
inactive: erlotinib 0.062 | [1] -0.03 | [2] 0.007 | [3] -0.003 | [4] -0.065 | [5] -0.001 | [6] 0.023 | [7] -0.014 | [8] 0.144 | IRAK-1-4 Inhibitor I 0.047 | ibrutinib 0.152 | [9] 0.012 | ralimetinib -0.002 | [10] -0.041 | [11] -0.009 | [12] -0.033 | [13] -0.014 | [14] -0.019 | [15] -0.007 | [16] 0.002

TPD52L2 isoform 7 (UniProt O43399)
Sequence of UniProt O43399 (O43399 whole entry, looked up): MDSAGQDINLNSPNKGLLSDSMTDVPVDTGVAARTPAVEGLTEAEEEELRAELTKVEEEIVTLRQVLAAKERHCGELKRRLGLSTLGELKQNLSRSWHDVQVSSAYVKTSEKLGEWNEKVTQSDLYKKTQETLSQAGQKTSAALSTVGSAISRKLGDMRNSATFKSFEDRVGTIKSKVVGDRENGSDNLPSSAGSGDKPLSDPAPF
inactive: erlotinib -0.044 | [1] -0.028 | [2] 0.085 | [3] 0.015 | [4] 0 | [5] 0.017 | [6] 0.036 | [7] 0.029 | [8] -0.004 | IRAK-1-4 Inhibitor I -0.031 | ibrutinib -0.016 | [9] 0.017 | ralimetinib -0.013 | [10] 0.01 | [11] -0.013 | [12] 0.023 | [13] -0.024 | [14] 0.007 | [15] -0.006 | [16] -0.001

TRIM44 (UniProt Q96DX7)
Sequence of UniProt Q96DX7 (Q96DX7 whole entry, looked up): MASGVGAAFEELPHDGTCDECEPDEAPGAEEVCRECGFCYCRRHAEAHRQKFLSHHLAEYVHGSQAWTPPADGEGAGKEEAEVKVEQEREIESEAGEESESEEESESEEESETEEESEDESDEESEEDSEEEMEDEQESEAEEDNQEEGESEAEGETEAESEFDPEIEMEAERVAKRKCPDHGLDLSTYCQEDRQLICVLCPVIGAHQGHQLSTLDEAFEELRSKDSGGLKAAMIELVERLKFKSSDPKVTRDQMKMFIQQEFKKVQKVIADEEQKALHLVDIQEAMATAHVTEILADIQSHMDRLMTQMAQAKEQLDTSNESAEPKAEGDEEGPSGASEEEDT
inactive: erlotinib -0.066 | [1] 0.067 | [2] -0.016 | [3] -0.037 | [4] 0.057 | [5] -0.013 | [6] -0.038 | [7] 0.053 | [8] 0.072 | IRAK-1-4 Inhibitor I 0.043 | ibrutinib 0.031 | [9] 0.124 | ralimetinib 0.032 | [10] -0.013 | [11] -0.037 | [12] -0.021 | [13] -0.004 | [14] -0.044 | [15] 0.022 | [16] 0.086

TNIK isoform 4 (UniProt Q9UKE5)
Sequence of UniProt Q9UKE5 (Q9UKE5 whole entry, looked up): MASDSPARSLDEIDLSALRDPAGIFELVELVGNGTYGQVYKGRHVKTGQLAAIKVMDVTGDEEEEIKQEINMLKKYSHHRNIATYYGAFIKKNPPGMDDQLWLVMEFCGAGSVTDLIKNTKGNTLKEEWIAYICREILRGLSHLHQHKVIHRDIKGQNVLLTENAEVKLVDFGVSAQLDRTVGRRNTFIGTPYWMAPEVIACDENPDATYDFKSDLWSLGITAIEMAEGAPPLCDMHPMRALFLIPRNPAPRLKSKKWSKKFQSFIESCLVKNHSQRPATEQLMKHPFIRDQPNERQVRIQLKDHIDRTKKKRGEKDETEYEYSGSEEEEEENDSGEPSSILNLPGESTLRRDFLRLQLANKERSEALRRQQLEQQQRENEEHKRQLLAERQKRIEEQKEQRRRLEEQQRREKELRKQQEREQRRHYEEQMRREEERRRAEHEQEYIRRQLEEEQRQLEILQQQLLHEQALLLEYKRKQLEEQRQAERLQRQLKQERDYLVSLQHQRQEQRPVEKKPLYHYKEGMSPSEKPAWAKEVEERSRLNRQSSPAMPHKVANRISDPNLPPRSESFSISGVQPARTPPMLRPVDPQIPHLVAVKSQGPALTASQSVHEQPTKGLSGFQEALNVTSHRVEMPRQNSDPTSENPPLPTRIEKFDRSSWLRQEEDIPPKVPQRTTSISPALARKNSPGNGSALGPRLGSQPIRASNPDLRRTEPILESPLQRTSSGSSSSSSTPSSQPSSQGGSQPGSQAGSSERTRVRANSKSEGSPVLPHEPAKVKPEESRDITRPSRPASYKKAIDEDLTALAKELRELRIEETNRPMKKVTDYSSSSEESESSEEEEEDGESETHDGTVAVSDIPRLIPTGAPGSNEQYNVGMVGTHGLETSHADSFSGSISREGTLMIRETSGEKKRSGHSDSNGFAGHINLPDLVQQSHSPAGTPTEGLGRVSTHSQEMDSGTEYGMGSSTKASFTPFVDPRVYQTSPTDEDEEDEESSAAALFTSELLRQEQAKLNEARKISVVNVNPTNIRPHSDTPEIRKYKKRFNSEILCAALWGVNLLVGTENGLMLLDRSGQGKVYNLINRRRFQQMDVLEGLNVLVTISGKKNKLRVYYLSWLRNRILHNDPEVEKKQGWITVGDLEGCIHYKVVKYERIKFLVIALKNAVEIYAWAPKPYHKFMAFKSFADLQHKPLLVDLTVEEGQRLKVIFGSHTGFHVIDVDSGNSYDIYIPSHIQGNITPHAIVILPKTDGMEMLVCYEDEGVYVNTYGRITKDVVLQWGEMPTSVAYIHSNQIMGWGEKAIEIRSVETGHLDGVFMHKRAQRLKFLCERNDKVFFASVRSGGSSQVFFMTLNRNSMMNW
active: [9] 0.374
inactive: erlotinib -0.015 | [1] -0.037 | [2] -0.035 | [3] 0.119 | [4] 0.003 | [5] 0.125 | [6] 0.244 | [7] 0.113 | [8] -0.031 | IRAK-1-4 Inhibitor I -0.019 | ibrutinib 0.008 | ralimetinib -0.024 | [10] -0.005 | [11] 0.046 | [12] -0.013 | [13] -0.019 | [14] 0.186 | [15] -0.012 | [16] -0.068

UBA1 (UniProt P22314)
inactive: erlotinib 0.034 | [1] 0.017 | [2] -0.022 | [3] 0.003 | [4] 0.004 | [5] 0.002 | [6] -0.044 | [7] 0 | [8] 0.02 | IRAK-1-4 Inhibitor I -0.013 | ibrutinib -0.002 | [9] 0.003 | ralimetinib 0.053 | [10] 0 | [11] 0.027 | [12] -0.018 | [13] 0.006 | [14] 0 | [15] 0.015 | [16] 0.02

TTC27 (UniProt Q6P3X3)
inactive: erlotinib 0.017 | [1] 0.018 | [2] -0.043 | [3] 0.004 | [4] 0.007 | [5] -0.014 | [6] -0.028 | [7] -0.015 | [8] 0.006 | IRAK-1-4 Inhibitor I -0.013 | ibrutinib -0.025 | [9] 0.017 | ralimetinib -0.012 | [10] 0.046 | [11] 0.02 | [12] 0 | [13] -0.011 | [14] -0.012 | [15] 0.034 | [16] 0.042
